# Assay results reported in PubChem BioAssay AID2384 (Southern Research Specialized Biocontainment Screening …, 2010).
# Out of some 2,300 compounds screened, about 1,100 (48%) were called active. How the calls were made is not given here. The set was probably picked from earlier hits. Some of the results follow. Measured potencies and affinities stand elsewhere.
# Test: S. typhi counter-screen signal inhibition – fluorescence, 4 h, counter-screen for PhoP regulon inhibitor project, dose response (AID 2384)
# Conditions: S. typhi GFP reporter counter-screen; series mostly up to 150 µM; inhibition: at the top concentration
row,Compound,inhibition
1,CCOc1ccc(Cl)cc1/C=N/O,26% (inactive)
2,COc1ccccc1/C=C/C(=O)Nc1cccc(C(C)=O)c1,33.4% (inactive)
3,COc1ccc2c(c1)CC1(CN2C)C(=O)NC(=O)N(CCc2ccccc2)C1=O (stereo unspecified),21.6% (inactive)
4,CCOC(=O)c1nc2cc3n(c(CC(C)C)c-2c1C)CC(C)=C3C,35.8% (inactive)
5,CCOc1ccc(N2CC(C(=O)OCC(=O)NCc3ccccc3)CC2=O)cc1 (stereo unspecified),10.8% (inactive)
6,COc1ccc2nc(NC(=O)C3CC(=O)N(c4ccccc4)C3)sc2c1 (stereo unspecified),-6.56% (inactive)
7,CCOC(=O)c1ccc(N2Cc3ccccc3C2=NC(=O)c2cccc([N+](=O)[O-])c2)cc1,-24.8% (inactive)
8,CC(C)Oc1ccc(N2CC(C(=O)Nc3ccccc3F)CC2=O)cc1 (stereo unspecified),4.81% (inactive)
9,COc1ccc(Nc2c3c(nc4ccc(C)cc24)CCC3)cc1,19% (inactive)
10,COc1cccc(-c2ccc(SCc3ccccn3)nn2)c1,0.91% (inactive)
11,COc1ccccc1-c1nc(C(F)(F)F)c(OC)o1,-18.3% (inactive)
12,Cc1cc(C)cc(NC(=O)CSc2nnc(CNC(=O)c3cccs3)o2)c1,-13.1% (inactive)
13,Cc1ccc(CSc2nc3c(c(=O)[nH]2)CCC3)cc1,2.42% (inactive)
14,COc1cc(CNCCCN2CCOCC2)c(Br)cc1OCC(=O)Nc1ccccc1C,30.8% (inactive)
15,Cc1ccc(C)c(OCC(=O)Nc2cccc(C(=O)O)c2)c1C,8.53% (inactive)
16,Fc1cccc(Cl)c1CSc1ccc(-c2ccco2)nn1,-38.2% (inactive)

row,Compound,inhibition
1,Cc1cccc(CSCCNC(=O)COc2ccc(Cl)cc2)c1,7.31% (inactive)
2,CCC(Oc1ccccc1)C(=O)Nc1nnc(S(=O)(=O)N2CCCCC2)s1 (stereo unspecified),-24.2% (inactive)
3,ON=C1/C(=N\O)CC2(C/C1=N/O)OCCO2,9.69% (inactive)
4,O=C(NCCOc1ccccc1)c1ncn[nH]1,21.1% (inactive)
5,CC(C)(C)c1ccc(OCCNC(=S)Nc2ccccc2)cc1,-4.71% (inactive)
6,O=C(N/N=C/c1cccnc1)c1ccc([N+](=O)[O-])cc1Cl,18.8% (inactive)
7,O=C(O)COc1ccccc1/C=N/NC(=O)c1cccc(S(=O)(=O)N2CCOCC2)c1,-4.06% (inactive)
8,Cc1noc(C)c1S(=O)(=O)N1CCC(Cc2ccccc2)CC1,-13.9% (inactive)
9,O=C(N/N=C/c1ccco1)c1cccc(NC(=O)c2cccc(Cl)c2)c1,-0.93% (inactive)
10,O=[N+]([O-])c1ccc2oc(C3CCCCC3)nc2c1,0% (inactive)
11,Cc1cccc(C(=O)NCCC(=O)Nc2ccc(F)c([N+](=O)[O-])c2)c1,21.8% (inactive)
12,CC(C)=CCN1CCN(Cc2nc(-c3ccccc3)cs2)CC1CCO (stereo unspecified),6.37% (inactive)
13,CCO[C@H]1OC(C(=O)O)=C[C@@H](c2ccccc2)[C@@H]1CCCO,1.28% (inactive)
14,Cc1cccc2cc(C(c3nnnn3Cc3ccccc3)N3CCN(C)CC3)c(=O)[nH]c12 (stereo unspecified),6.04% (inactive)
15,O=C(NC1=NCCS1)c1cccc2ccccc12,-9.46% (inactive)
